What all share (test): NCI-60 one-dose screen, 48 h (100 = growth as untreated, 0 = no growth, -100 = all killed)
One test concerns HCT-15 colon. The note with it: 10 µM unless noted.
The subject of the next test is HT29 colon. Particulars: 10 µM unless noted.
A further test deals with SNB-75 CNS. Particulars: 10 µM unless noted.
Another test has as its system SNB-19 CNS. Particulars: 10 µM unless noted.
Another test concerns U251 CNS. The note with it: 10 µM unless noted.
In a further test the test system is PC-3 prostate. The note with it: 10 µM unless noted.
The test system of another test is SK-MEL-5 melanoma. Particulars: 10 µM unless noted.
The subject of another test is UACC-62 melanoma. The note with it: 10 µM unless noted.
In the next test the test system is LOX IMVI melanoma. Particulars: 10 µM unless noted.
In a further test the test system is SK-MEL-28 melanoma. Particulars: 10 µM unless noted.
A further test concerns SK-MEL-2 melanoma. The note with it: 10 µM unless noted.
A further test concerns EKVX NSCLC. The note with it: 10 µM.
A further test deals with SN12C renal. Particulars: 10 µM unless noted.
The test system of a further test is UO-31 renal. The note with it: 10 µM unless noted.
The subject of the next test is TK-10 renal. The note with it: 10 µM unless noted.
A further test concerns ACHN renal. The note with it: 10 µM unless noted.
A further test relates to CAKI-1 renal. The note with it: 10 µM unless noted.
A further test concerns A498 renal. The note with it: 10 µM unless noted.
Another test relates to CCRF-CEM leukemia. Particulars: 10 µM.
A further test deals with MOLT-4 leukemia. Particulars: 10 µM unless noted.

This is part of a sample that, as a whole, favours compounds with a hit. Of some 83,000 tested, about 20% had one in any assay.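 The endpoint reported here, percent growth, reads 100 for growth as untreated, 0 for no net growth and -100 for all cells dead.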 Values without a mark were called inactive. Active and inactive are the calls of the source. The calls were made as follows: active = growth percent below 10; inactive = the rest.

Regarding `c1ccc(Nc2ncc3c(n2)-c2cccn2CC3)cc1`, the growth was 32.9% with HCT-15 colon; 114% in the test with HT29 colon; 83.3% in the test on SNB-75 CNS; 103% in the test with SNB-19 CNS; 93.7% in the test with U251 CNS; 81.3% in the test on PC-3 prostate. The growth in the test with SK-MEL-5 melanoma is 67%; in the test with UACC-62 melanoma it was 80.1%; in the test on LOX IMVI melanoma, 92.4%; in the test with SK-MEL-28 melanoma, 107%; with SK-MEL-2 melanoma, 101%; in the test on EKVX NSCLC, 66.2%. Besides, the growth with SN12C renal was 85.7%; with UO-31 renal, 49.1%; in the test with TK-10 renal it was 90.8%; in the test on ACHN renal it was 74.4%; with CAKI-1 renal, 72.4%; in the test on A498 renal, 75.5%. In addition, the growth in the test on CCRF-CEM leukemia was 102%; with MOLT-4 leukemia, 99.4%.

Consider `O=S(=O)(Cc1cccc2c(CS(=O)(=O)c3ccc(Cl)cc3)cccc12)c1ccc(Cl)cc1`, for which the growth is 92.8% with HCT-15 colon; 93.7% in the test with HT29 colon; 88.1% in the test on SNB-75 CNS; 104% in the test with SNB-19 CNS; 104% in the test with U251 CNS; 92% in the test with PC-3 prostate. Further, the growth was 92.3% in the test on SK-MEL-5 melanoma; 98.3% in the test on UACC-62 melanoma; 94.1% in the test on LOX IMVI melanoma; 107% in the test with SK-MEL-28 melanoma; 98.8% in the test on SK-MEL-2 melanoma; 82.4% in the test with EKVX NSCLC. In addition, the growth with SN12C renal was 98.6%; in the test with UO-31 renal, 106%; with TK-10 renal, 113%; with ACHN renal it was 96.7%; with CAKI-1 renal, 73%; with A498 renal, 109%. Further, the growth was 90.7% in the test on CCRF-CEM leukemia and 95.5% in the test with MOLT-4 leukemia.

Take `O=C1/C(=C/c2ccc(Cl)cc2)CCC/C1=C\c1ccc(Cl)cc1`: the growth with HCT-15 colon was 80.9%; in the test with HT29 colon, 6.8% (active); with SNB-75 CNS it was 90.1%; in the test on SNB-19 CNS, 92.5%; in the test with U251 CNS it was 14.7%; in the test on PC-3 prostate it was 90.8%. The growth was 84.6% in the test with SK-MEL-5 melanoma; 80.5% in the test on UACC-62 melanoma; -67.7% (active) in the test with LOX IMVI melanoma; 110% in the test with SK-MEL-28 melanoma; 117% in the test on SK-MEL-2 melanoma; 89.2% in the test with EKVX NSCLC. Also, the growth is 92% in the test with SN12C renal; 74.1% in the test with UO-31 renal; 123% with TK-10 renal; 95% in the test with ACHN renal; 89.4% with CAKI-1 renal; 105% in the test on A498 renal. Also, the values for the growth in the test with CCRF-CEM leukemia and in the test on MOLT-4 leukemia were 78.1% and 80.2%, respectively.

With `COc1ccc(C2C3(C#N)C(N)=NC(=C(C#N)C#N)C23C#N)cc1OC` (stereo not given), the growth in the test on HCT-15 colon was 114%; with HT29 colon, 116%; with SNB-75 CNS, 107%; in the test on SNB-19 CNS it was 106%; with U251 CNS, 103%; in the test with PC-3 prostate, 111%. Also, the growth in the test with SK-MEL-5 melanoma was 105%; in the test with UACC-62 melanoma, 99.8%; in the test on LOX IMVI melanoma, 98.7%; in the test on SK-MEL-28 melanoma, 115%; in the test on SK-MEL-2 melanoma it was 104%; in the test on EKVX NSCLC, 94.6%. Also, the growth was 109% with SN12C renal; 91% in the test with UO-31 renal; 114% in the test on TK-10 renal; 106% with ACHN renal; 86.9% in the test on CAKI-1 renal; 101% in the test with A498 renal. The growth was 92.3% in the test on CCRF-CEM leukemia and 102% in the test with MOLT-4 leukemia.

In the case of `O=C(N/N=C/c1cc(Cl)ccc1O)C(=O)N/N=C/c1cc(Cl)ccc1O`, the growth in the test on HCT-15 colon is 44.7%; with HT29 colon it was 45.4%; with SNB-75 CNS it was 71.9%; in the test on SNB-19 CNS it was 82.6%; in the test with U251 CNS, 50%; with PC-3 prostate, 56.1%. The growth with SK-MEL-5 melanoma was 56.3%; in the test on UACC-62 melanoma, 64.7%; with LOX IMVI melanoma it was 47.9%; with SK-MEL-28 melanoma, 93.2%; in the test on SK-MEL-2 melanoma, 109%; in the test with EKVX NSCLC, 69.2%. The growth was 79.5% with SN12C renal; 48.2% in the test on UO-31 renal; 76.3% in the test with TK-10 renal; 53.4% with ACHN renal; 37.2% with CAKI-1 renal; 81.3% with A498 renal. Further, the growth is 39.7% in the test on CCRF-CEM leukemia and 55.9% with MOLT-4 leukemia.

With `CCCCCCCCCCCCCCCCCC1=NCCN1CCNC(C)=O`, the growth with HCT-15 colon is 74.6%; with HT29 colon it was 57.3%; with SNB-75 CNS, 83.5%; in the test on SNB-19 CNS it was 101%; in the test on U251 CNS it was 79.1%; with PC-3 prostate it was 80.3%. The growth is 102% in the test on SK-MEL-5 melanoma; 107% in the test on UACC-62 melanoma; -14.6% (active) in the test on LOX IMVI melanoma; 98.1% in the test on SK-MEL-28 melanoma; 111% with SK-MEL-2 melanoma; 80% with EKVX NSCLC. The growth in the test on SN12C renal is 104%; with UO-31 renal, 83.2%; with TK-10 renal it was 103%; with ACHN renal it was 91.4%; in the test with CAKI-1 renal it was 87.6%; in the test on A498 renal it was 78.4%. In addition, the growth with CCRF-CEM leukemia was 40.3%; with MOLT-4 leukemia it was 62.6%.

With `O=C1NCCN1/N=C/c1c(Cl)nc2n1CCS2`, the growth in the test on HCT-15 colon was 101%; with HT29 colon it was 108%; with SNB-75 CNS, 101%; in the test with SNB-19 CNS, 108%; in the test on U251 CNS it was 86.1%; in the test with PC-3 prostate, 76.3%. Besides, the growth was 132% in the test with SK-MEL-5 melanoma; 135% in the test with UACC-62 melanoma; 101% in the test on LOX IMVI melanoma; 107% with SK-MEL-28 melanoma; 70.2% in the test on SK-MEL-2 melanoma; 111% in the test on EKVX NSCLC. Further, the growth with SN12C renal was 140%; with UO-31 renal it was 58.6%; with TK-10 renal, 116%; in the test on ACHN renal, 108%; with CAKI-1 renal, 98.7%; with A498 renal, 156%. The growth was -62.2% (active) in the test with CCRF-CEM leukemia and 96.6% with MOLT-4 leukemia.

Regarding `Cc1ccnc2c(NC(C)CCCN)cc(O)c(O)c12` (stereo not given), the growth is 121% with HCT-15 colon; 60% with HT29 colon; 105% with SNB-75 CNS; 102% in the test on SNB-19 CNS; 83.1% in the test with U251 CNS; 91.6% with PC-3 prostate. Further, the growth is 95.9% in the test on SK-MEL-5 melanoma; 105% in the test on UACC-62 melanoma; 60.7% in the test on LOX IMVI melanoma; 115% with SK-MEL-28 melanoma; 91.9% in the test on SK-MEL-2 melanoma; 93.8% with EKVX NSCLC. Moreover, the growth in the test on SN12C renal is 27.2%; with UO-31 renal, 83.7%; with TK-10 renal, 109%; in the test on ACHN renal, 99.5%; in the test with CAKI-1 renal it was 89.3%; with A498 renal, 93.5%. Further, the growth with CCRF-CEM leukemia is 39.6%; in the test with MOLT-4 leukemia it was 54.1%.

The values above are taken from PubChem BioAssay (NCI).
